TexasRed autofl: compounds fluorescent in Texas Red spectral region; AID 587; Compound fluorescence, Texas Red channel, 547/618 nm; active compounds read high; max dye-equivalent concentration, M; actives 0.06% (n = 59,000); in the data active = max dye-equivalent concentration above about 10 nM; inconclusive = between about 1.1 nM and that limit
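Compound titrations in 100 mM Tris pH 8.0 were incubated 15 min at room temperature and read at 547 nm excitation / 618 nm emission. Texas Red six-point standard curve on each plate converted fluorescence to dye-equivalent concentration.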
A488 autofl: compound fluoresces in the A488 spectral region. compound autofluorescence, A488 spectral region, dye equivalency; Compound Type: qHTS ECL - MLSMR. max dye equivalency, M. actives 0.1% (n = 59,000)
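Read-out: relative fluorescence at 480/540 nm, expressed as Alexa 488 dye-equivalent concentration from a six-point A488 standard included per plate. Conditions: 100 mM Tris, pH 8.0; 15 min incubation, room temperature.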
Rhodamine fluor: compound fluoresces in the rhodamine spectral region; actives 0.05% (n = 59,000); max dye-equivalent concentration, M; Rhodamine-region fluorescence, 547/598 nm, Tris buffer; active compounds read high; AID 594; in the data active = max dye-equivalent concentration above about 11 nM; inconclusive = between about 1.1 nM and that limit
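Steps: pin-transfer compounds into pH 8.0 Tris (100 mM), hold 15 min at room temperature, image with a 547/598 nm filter pair, and convert intensities to rhodamine-equivalent concentration using a six-point on-plate rhodamine series.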
Fluorescein fluor: fluorescein region autofluorescence; AID 593; actives 0.91% (n = 59,000); max fluorescein-equivalent concentration, M; Compound autofluorescence, 480/540 nm, fluorescein-equivalent; active compounds read high; in the data active = max fluorescein-equivalent concentration above about 10 nM; inconclusive = between about 1.1 nM and that limit
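Values reflect compound autofluorescence, normalized to fluorescein on the same plate and reported at each tested concentration. Conditions: 100 mM Tris pH 8.0, room temperature, 15 min, excitation 480 nm, emission 540 nm.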
A647 fluor: compound fluoresces in the A647 spectral region; max dye-equivalent concentration, M; AID 592; Compound fluorescence, A647 channel (570/671 nm), Tris buffer; 59,000 tested, under 10 active
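Fluorescence read (570 nm ex, 671 nm em) after 15 min RT incubation of compounds in 100 mM Tris buffer, pH 8.0; values expressed as dye-equivalent concentration against a six-point A647 standard series on each plate.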
Resorufin fluor: resorufin region autofluorescence | Compound fluorescence, resorufin region 547/598 nm, buffer; active compounds read high | max dye-equivalent concentration, M | actives 0.04% (n = 59,000)
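Read-out: intrinsic compound fluorescence at ex 547/em 598 nm after 15 min at RT in pH 8.0 Tris (100 mM). Values expressed as resorufin-equivalent concentration from per-plate standard series.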
Each line names hits and unclear results; the compound was inactive in the other large screens. In the library only some 0.9% were active in any assay of this set; here they are far more common. Unless noted, no rule for the calls is given here.

OC[C@@H]1O[C@@H](n2cnc3c(SCc4ccccc4)ncnc32)[C@@H](O)[C@H]1O	none
COc1ccc(CNc2nc(-c3ccc(N(C)C)cc3)nc3ccccc23)c(OC)c1	none
Cc1ccccc1-n1c(=O)cc(N2CCC3(CC2)OCCO3)[nH]c1=O	none
Cc1ccc(/C=c2\s/c(=C(/C#N)C(=O)N3CCCC3)n(Cc3ccco3)c2=O)s1	TexasRed autofl inconclusive, A488 autofl inconclusive, Fluorescein fluor 6.39e-08M
CCOC(=O)c1sc(NC(=O)CSc2n[nH]c(-c3ccccc3)n2)c(C#N)c1C	Fluorescein fluor inconclusive
C/C(=N\[N+](C)(C)C)c1ccc(C)c(C)c1	Fluorescein fluor inconclusive
OCCN(CCO)c1nc(N2CCCCC2)c2nc(N(CCO)CCO)nc(N3CCCCC3)c2n1	A488 autofl 2.93e-08M, Fluorescein fluor 6.68e-07M
CCN1CC2=C(OC(N)=C(C#N)C2c2ccccc2)/C(=C\c2ccccc2)C1 (stereo not given)	none
CS(=O)(=O)N(CC(=O)O)Cc1ccccc1	Fluorescein fluor inconclusive
CC(=O)Nc1ccc(N=Cc2nc(-c3ccc(C)cc3)oc2O)cc1	Fluorescein fluor 1.58e-08M
Cc1ccc(S(=O)(=O)c2cc3c(=O)n4ccccc4nc3n(Cc3ccco3)c2=N)cc1	TexasRed autofl inconclusive, Fluorescein fluor 1.46e-08M
CC(C)OCCCn1c(=NC(=O)c2ccncc2)c(C#N)cc2c(=O)n3ccccc3nc21	Fluorescein fluor 1.89e-08M
CNc1ncnc2ccc(-c3ccccc3C)cc12	none
CCN(CC)CCN1C(=O)c2cccc3cc(N)cc(c23)C1=O	A488 autofl inconclusive, Fluorescein fluor 3.89e-08M
CC(C)N1CC2=C(OC(N)=C(C#N)C2c2cccnc2)/C(=C/c2cccnc2)C1 (stereo not given)	TexasRed autofl 1.3e-08M, Fluorescein fluor inconclusive
CN1/C(=C\P(=O)(N(C)C)N(C)C)C(C)(C)c2ccccc21	TexasRed autofl 4.68e-08M, Rhodamine fluor 1.16e-08M, Fluorescein fluor inconclusive, Resorufin fluor 1.04e-08M
CCCOc1cc(N)ccc1C(=O)OCCN(CC)CC	Fluorescein fluor inconclusive
Cc1ccccc1-n1c(=O)/c(=C\c2ccco2)s/c1=C(/C#N)C(=O)Nc1ccccc1	Fluorescein fluor 1.37e-08M
CS(=O)(=O)Nc1ccc(Nc2c3ccccc3nc3ccccc23)cc1	none
CCCCN(CCCC)c1nc2ccccc2nc1C(C#N)C(=O)NCCCOC (stereo not given)	A488 autofl inconclusive, Fluorescein fluor 5.73e-08M
O=C(CC1NC(=O)NC1=O)Nc1cccc2ccccc12 (stereo not given)	A488 autofl inconclusive, Fluorescein fluor 4.28e-08M
C=C[C@H]1CN2CC[C@@H]1C[C@H]2[C@@H](O)c1ccnc2ccc(OC)cc12	Fluorescein fluor inconclusive
Cc1ccc([C@@H]2C3COCC=C3C(C#N)=C(N)C2(C#N)C#N)o1 (stereo not given in full)	Fluorescein fluor 1.16e-08M
COc1ccc(-c2nc3cnc(Oc4cccc(Cl)c4)nc3n(CCC#N)c2=O)cc1	Fluorescein fluor inconclusive
Cc1cc(C(C)(C)C)cc(CNC2CCCCC2)c1O	Fluorescein fluor inconclusive
N#Cc1c(N)sc(=S)c2c1CCCC2	TexasRed autofl inconclusive, A488 autofl inconclusive, Fluorescein fluor 6.77e-08M
COc1cc(/C=C\C(=O)CC(=O)/C=C\c2ccc(O)c(OC)c2)ccc1O	Fluorescein fluor inconclusive
CCCOc1ccc(N)cc1N	Fluorescein fluor 1.86e-08M
CCN1C(=O)c2cccc3c(NC(=O)c4ccc5c(c4)OCCO5)ccc1c23	A488 autofl inconclusive, Fluorescein fluor 5.54e-08M
Cc1cc(C(F)(F)F)c2c(N)c(C(=O)Nc3cc(C)on3)sc2n1	Fluorescein fluor 1.2e-08M
Cc1ccc(-c2c3c(=O)n(C)c(=O)n(C)c3c3c(C)cc(C)nn23)cc1	TexasRed autofl inconclusive, Fluorescein fluor 1.28e-08M
CCSC1=NC(=O)/C(=C2/C=Cc3ccccc3N2CC)S1	Fluorescein fluor inconclusive
CCCC1C2CN(C(C)C)CC=C2C(C#N)=C(N)C1(C#N)C#N (stereo not given)	TexasRed autofl inconclusive, A488 autofl inconclusive, Fluorescein fluor 5.12e-08M
CCOC(=O)C1CCCN(c2nc3ccccc3nc2C(C#N)C(=O)OCC)C1 (stereo not given)	Fluorescein fluor 1.1e-08M
Cc1ccc(CN2CCN(Cc3ccc(C)o3)[C@@H](C)C2)o1	TexasRed autofl inconclusive
COCCn1c(=O)c(-c2cccc(C#N)c2)nc2cnc(Nc3ccccc3)nc21	Fluorescein fluor inconclusive
CCn1cc(C(=O)NCc2ccccn2)c(=O)c2cc(S(=O)(=O)N3CCCCC3)ccc21	TexasRed autofl inconclusive, Rhodamine fluor inconclusive, Fluorescein fluor 1.72e-08M, Resorufin fluor inconclusive
Cc1ccc2[nH]c3c(c2c1)CN(C(=O)CN1CC(C)OC(C)C1)CC3 (stereo not given)	Fluorescein fluor 1.12e-08M
C[C@@]12CC[C@@H]3[C@H](CCC4=CC(=O)CC[C@]43C)[C@@H]1CC[C@@H]2C(=O)Cn1cnc2c(=S)nc[nH]c21	none
COc1cccc2cc(-c3nc(-c4cccs4)cs3)c(=O)oc12	Fluorescein fluor 2.4e-08M
N#CC(c1nc2ccccc2nc1N1CCCC1)S(=O)(=O)c1cccs1 (stereo not given)	Fluorescein fluor 1.69e-08M
O=C(O)CCc1ccc(-c2ccccc2)[nH]1	none
CCN(CC)[C@@H](C)CN1c2ccccc2Sc2ccccc21	Fluorescein fluor inconclusive
O=C(O)CCCNc1cc(N2CCC3(CC2)OCCO3)c2noc3c2c1C(=O)c1ccccc1-3	TexasRed autofl 1.05e-08M, Rhodamine fluor inconclusive, Fluorescein fluor 1.27e-08M, Resorufin fluor inconclusive
Cc1ccc2nc3sc(C(=O)N4CCOCC4)c(N)c3cc2c1	A488 autofl inconclusive, Fluorescein fluor 8.1e-08M
CCCC(=O)Nc1ccc(NC(=O)Cc2ccccc2)cn1	Fluorescein fluor inconclusive
COc1nccc(Nc2ccccc2)c1C#N	TexasRed autofl inconclusive, Fluorescein fluor inconclusive
CCOC(=O)CNC(=O)c1ccc2c(c1)OCCO2	none
CCOC(=O)N1CCN(c2c(NCCCN(CC)Cc3ccccc3)c(=O)c2=O)CC1	TexasRed autofl inconclusive
CCOC(=O)[C@H](CCc1ccccc1)N[C@@H](C)C(=O)N1[C@H](C(=O)O)C[C@H]2CCC[C@@H]21	Fluorescein fluor 1.01e-08M
NC(=O)N1c2ccccc2CC(=O)c2ccccc21	A488 autofl inconclusive, Fluorescein fluor 3.3e-08M
CCN1C(=O)c2cccc3cccc1c23	TexasRed autofl inconclusive

Bioassay records deposited in PubChem by National Center for Advancing Translational Sciences (NCATS).
